Experimental data published in PubChem BioAssay.
This is one part of the list. Activity calls are given as the source filed them. Cut-off read from the data, not from the text of the source, unless noted: active = activity above about 50%; inactive = the rest.

Assays:
[1] = biological target: Tumor necrosis factor receptor superfamily member 10B (Homo sapiens) (UniProt O14763); test: viability loss of caspase-8 NB7 cells with TRAIL – with/without TRAIL, luminescence panel, confirmation (AID 651596); details: NB7 neuroblastoma + caspase-8, TRAIL sensitization, NB7 Caspase-8, with TRAIL, mean of runs, at 10 µM, stronger effect = higher value
Tumor necrosis factor receptor superfamily member 10B (Homo sapiens), sequence (O14763 whole entry, looked up): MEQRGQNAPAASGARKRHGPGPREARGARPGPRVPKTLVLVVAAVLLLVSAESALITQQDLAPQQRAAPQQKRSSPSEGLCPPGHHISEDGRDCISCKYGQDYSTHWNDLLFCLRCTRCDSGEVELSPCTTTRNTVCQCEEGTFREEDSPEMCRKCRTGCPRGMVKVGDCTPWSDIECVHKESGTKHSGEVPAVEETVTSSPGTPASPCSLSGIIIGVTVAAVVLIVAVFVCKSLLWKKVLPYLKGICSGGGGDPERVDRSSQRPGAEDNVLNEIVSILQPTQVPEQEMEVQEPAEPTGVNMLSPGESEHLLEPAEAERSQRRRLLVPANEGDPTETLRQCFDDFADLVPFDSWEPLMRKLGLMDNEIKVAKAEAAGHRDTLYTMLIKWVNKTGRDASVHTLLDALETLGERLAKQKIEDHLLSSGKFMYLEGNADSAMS

[2] = as above; details: NB7 neuroblastoma + caspase-8, without TRAIL, NB7 Caspase-8, without TRAIL, mean of runs, at 10 µM
[3] = biological target: Tumor necrosis factor receptor superfamily member 10B (Homo sapiens) (UniProt O14763); test: compound enhancement of TRAIL-induced cell killing – NB7 cells plus caspase-8, luminescence, panel, dose response (AID 652002); details: NB7 neuroblastoma +caspase-8, TRAIL sensitization, luminescence viability, NB7+Caspase-8, with TRAIL, run 1; at 12.5 µM (top of the series)
[4] = biological target: Tumor necrosis factor receptor superfamily member 10B (Homo sapiens) (UniProt O14763); test: as above; details: NB7 neuroblastoma +caspase-8, TRAIL sensitization, luminescence viability, NB7+Caspase-8, with TRAIL, run 2; at 12.5 µM (top of the series)
[5] = as above; details: NB7 neuroblastoma +caspase-8, no TRAIL, compound-alone cytotoxicity counter-screen, luminescence viability, NB7+Caspase-8, run 1; at 12.5 µM (top of the series) unless noted
[6] = as above; details: NB7 neuroblastoma +caspase-8, no TRAIL, compound-alone cytotoxicity counter-screen, luminescence viability, NB7+Caspase-8, run 2; at 12.5 µM (top of the series) unless noted
[7] = biological target: COP9 signalosome complex subunit 5 (Homo sapiens) (UniProt Q92905); test: blockers of CSN-driven cullin deneddylation – biochemical, fluorescence polarization, single concentration, SCF-Nedd8OG substrate, confirmation (AID 720654; in the data active = inhibition above about 50%;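 note: 0% = DMSO with enzyme and 100% = no enzyme wells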); details: Csn5 deneddylation of SCF-Nedd8OG, 90 min, at 16.6 µM, stronger effect = higher value
COP9 signalosome complex subunit 5 (Homo sapiens), sequence (Q92905 whole entry, looked up, one chain of several): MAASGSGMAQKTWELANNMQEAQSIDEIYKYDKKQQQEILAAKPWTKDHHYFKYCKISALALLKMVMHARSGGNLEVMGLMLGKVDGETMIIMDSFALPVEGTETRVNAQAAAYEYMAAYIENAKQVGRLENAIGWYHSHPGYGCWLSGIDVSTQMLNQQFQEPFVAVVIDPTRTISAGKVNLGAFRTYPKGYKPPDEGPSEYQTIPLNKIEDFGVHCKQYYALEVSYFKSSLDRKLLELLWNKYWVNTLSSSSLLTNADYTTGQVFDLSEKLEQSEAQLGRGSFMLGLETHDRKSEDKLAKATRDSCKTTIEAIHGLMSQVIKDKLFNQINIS

[8] = biological target: 72 kDa type IV collagenase (Homo sapiens) (UniProt P08253); test: human MMP-2 inhibitors, single-point check – biochemical, fluorescence, single concentration, counter-screen for CSN deneddylation inhibitor project, confirmation (AID 720655;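 active = corrected plate-normalized z-score of 5 or more, or -5 or less, or inhibition of 15% or more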;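 note: plate controls were DMSO wells with enzyme for no effect and buffer wells lacking MMP-2 for full effect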); details: recombinant MMP-2, FRET substrate fluorescence, 60 min; at 16.6 µM
72 kDa type IV collagenase (Homo sapiens), sequence (P08253 whole entry, looked up): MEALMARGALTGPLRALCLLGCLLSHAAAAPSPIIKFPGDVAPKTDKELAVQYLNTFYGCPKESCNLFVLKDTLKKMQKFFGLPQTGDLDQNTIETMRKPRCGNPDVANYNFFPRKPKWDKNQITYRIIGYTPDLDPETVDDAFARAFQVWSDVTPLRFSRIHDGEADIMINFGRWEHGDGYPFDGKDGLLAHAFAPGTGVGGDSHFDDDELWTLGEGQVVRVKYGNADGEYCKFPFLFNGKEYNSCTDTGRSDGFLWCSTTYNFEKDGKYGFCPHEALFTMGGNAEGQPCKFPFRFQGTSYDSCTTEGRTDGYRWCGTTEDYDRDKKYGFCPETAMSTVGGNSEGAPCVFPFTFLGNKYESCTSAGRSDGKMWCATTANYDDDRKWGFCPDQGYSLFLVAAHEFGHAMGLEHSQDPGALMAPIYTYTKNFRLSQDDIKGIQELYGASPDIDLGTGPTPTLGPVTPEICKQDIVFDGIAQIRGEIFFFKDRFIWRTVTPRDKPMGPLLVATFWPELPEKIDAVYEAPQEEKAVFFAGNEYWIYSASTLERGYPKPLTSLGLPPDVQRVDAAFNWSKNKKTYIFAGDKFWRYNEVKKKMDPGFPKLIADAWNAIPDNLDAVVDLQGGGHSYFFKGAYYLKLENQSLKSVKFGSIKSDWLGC

Prothrombin (Bos taurus) = Prothrombin (Bos taurus) (UniProt P00735); test: thrombin cleavage blockers, FP readout – biochemical, fluorescence polarization, single concentration, counter-screen for CSN deneddylation inhibitor project, confirmation (AID 720656;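 active = inhibition at or above a set limit, with a fluorescence interference ratio between 0.5 and a set maximum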); details: bovine thrombin cleavage of Ub4-pepOG, at 16.6 µM, stronger effect = higher value
Prothrombin (Bos taurus), sequence (P00735 whole entry, looked up): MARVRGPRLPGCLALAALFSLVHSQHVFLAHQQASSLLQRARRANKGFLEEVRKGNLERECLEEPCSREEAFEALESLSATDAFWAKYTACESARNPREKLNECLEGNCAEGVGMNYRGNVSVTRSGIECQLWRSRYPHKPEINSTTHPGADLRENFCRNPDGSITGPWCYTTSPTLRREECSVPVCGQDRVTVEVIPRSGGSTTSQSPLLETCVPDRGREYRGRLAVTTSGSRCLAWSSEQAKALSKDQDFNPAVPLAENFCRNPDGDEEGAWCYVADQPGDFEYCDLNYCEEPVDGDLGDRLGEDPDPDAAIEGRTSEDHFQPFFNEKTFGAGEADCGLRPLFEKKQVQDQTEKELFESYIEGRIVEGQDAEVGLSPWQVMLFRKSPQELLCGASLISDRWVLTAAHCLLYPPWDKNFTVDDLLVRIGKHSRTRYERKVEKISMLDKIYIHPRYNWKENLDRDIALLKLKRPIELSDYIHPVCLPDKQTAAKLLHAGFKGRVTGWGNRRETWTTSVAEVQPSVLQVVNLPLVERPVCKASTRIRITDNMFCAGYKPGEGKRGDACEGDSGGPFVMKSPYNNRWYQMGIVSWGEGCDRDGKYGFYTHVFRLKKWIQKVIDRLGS

Row | Compound | activity [1] | activity [2] | activity, % sensitization [3] | activity, % sensitization [4] | activity, % sensitization [5] | activity, % sensitization [6] | inhibition [7] | inhibition [8] | inhibition (Prothrombin (Bos taurus))
1 | COc1ccc(-c2cc(C(=O)OCC(=O)Nc3ccc4c(c3)OCO4)c3ccccc3n2)cc1 | 54.6% | 48.5% | 31.3% | 43.9% | 34.3% | 46.2% | – | – | –
2 | CC(C)(C)OC(=O)[C@H](Cc1ccccc1)NC(=O)c1[nH]cnc1C(=O)Nc1ccccc1F | 54.9% | 54.8% | 16.8% | -4.6% | 6.22% | 2.55% | – | – | –
3 | COC(=O)[C@]12CCCCC=C1N(Cc1cccc3ccccc13)C(=O)[C@H](CC(=O)NCc1ccc(OC)c(OC)c1)C2 | 66.4% | 53% | 24.8% | 43% | 16.7% | 36.7% | – | – | –
4 | CS(=O)(=O)c1ccc2c(c1)SC1=NC(=O)/C(=C/c3ccco3)C(=N)N12 | – | – | – | – | – | – | 50% (inactive) | 4.65% (inactive) | 41.6% (active)
5 | COCCNc1c(-c2cc3ccc(C)c(C)c3[nH]c2=O)nc2ccccn12 | 64.9% | 47.6% | 60.1% | 54.8% | -1.27% | 53.5% | – | – | –
6 | Cc1ccc(NC(=O)c2ccccc2O)cc1 | 61% | 48.8% | 28% | 37.1% | 29% | 31.3% | – | – | –
7 | O=C(NCC1CCCO1)c1ccc2c3n(nc2c1)-c1ccccc1CO3 (stereo not given) | 52.9% | 54.6% | 29.1% | 41.5% | 21% | 11.7% | – | – | –
8 | CC1(Cc2ccc(OC(F)(F)F)cc2)C(=O)Nc2ccc(S(=O)(=O)NC3CCCCC3)cc21 (stereo not given) | 46.4% | 31% | -0.836% | -0.606% | 23.3% | 28.2% | – | – | –
9 | O=c1[nH]c(N/N=C\c2ccc3c(c2)OCO3)nc2ccccc12 | 53.6% | 50.5% | 33.9% | 44.5% | 38.2% | 35.1% | – | – | –
10 | CN(C)CCCN(C(=O)c1ccc(C(=O)c2ccccc2)cc1)c1nc2ccc(F)cc2s1 | 64.6% | 34.9% | 12.1% | 3.85% | 0.995% | 25.8% | – | – | –
11 | O=C1c2ccc(Cl)cc2S(=O)(=O)c2cccc(C(=O)N3CCC(Cc4ccccc4)CC3)c21 | 70.8% | 26.7% | -6.25% | 3.7% | -20.1% | -5.15% | – | – | –
12 | COc1ccc(-c2noc(-c3ccc4c(c3)OCO4)n2)cc1 | – | 49.9% | – | – | – | – | – | – | –
13 | Cc1cc(-c2ccccc2)nc(Nc2nc3c(C)cccc3c(=O)[nH]2)n1 | 59.1% | 38% | 41.7% | 10.5% | 22.2% | 5.22% | – | – | –
14 | O=C(Nc1cnc2ccccn2c1=O)c1ccc(Cl)cc1Cl | 56% | 52.5% | 15.5% | 2.31% | -7.49% | -6.53% | – | – | –
15 | CC(C)CCn1cnc2c([nH]c3cccc(Cl)c32)c1=O | 60.6% | 52.9% | -14.6% | -14% | -4.11% | 0.76% | – | – | –
16 | CC(C)(C)C1C/C(=C/c2ccco2)C(=O)/C(=C/c2ccco2)C1 (stereo not given) | – | – | – | – | – | – | 71.5% (active) | 1.32% (inactive) | 10.1% (inactive)
17 | c1ccc(Nc2nnc(-c3cccnc3)s2)cc1 | 57.6% | 40.5% | 46.2% | 42.2% | -5.23% | -13.3% | – | – | –

Row | Compound | activity [1] | activity [2] | activity, % sensitization [3] | activity, % sensitization [4] | activity, % sensitization [5] | activity, % sensitization [6] | inhibition [7] | inhibition [8] | inhibition (Prothrombin (Bos taurus))
18 | CCOC(=O)c1cnc2c(-c3ccccc3)cnn2c1N | 62.2% | 54.7% | 38.5% | 22.1% | 13.3% | 5.35% | – | – | –
19 | C=CCC1=C/C(=C\c2c(N)n3nc(CC(=O)N4CCOCC4)sc3nc2=O)C=C(OC)C1=O | – | – | – | – | – | – | 16.7% (inactive) | -4.68% (inactive) | 72.6% (active)
20 | O/C(=C\c1ccc2ccccc2n1)c1ccc(O)cc1O | 62.3% | 42.8% | 31.9% | 48.7% | 1.18% | 20.3% | – | – | –
21 | C#CC(=O)CC1(CN(Cc2ccccc2)C(=O)OC(C)(C)C)CCCCC1 | 97.7% | 49.4% | 78.9% | 34.5% | 89.9% | 57.8% | – | – | –
22 | O=C(NC(=S)Nc1nc2c(s1)CCCC2)c1ccccc1 | 69.8% | 47.3% | -8.98% | 47.5% | 2.65% | -0.817% | – | – | –
23 | Cc1cccc2nc(=S)n(C(=O)c3ccco3)n12 | 54.6% | 44.5% | -5.2% | -6.02% | -1.17% | -18.3% | – | – | –
24 | COCCCn1c(C(=O)Nc2ccc3c(c2)OCO3)cc2c(=O)n3cccc(C)c3nc21 | 70.2% | 28.2% | -7.02% | -8.71% | -1.61% | -25.9% | – | – | –
25 | CCC(C)c1ccc(O)c(NC(=S)NC(=O)c2cccs2)c1 (stereo not given) | 56.5% | 54.3% | 40.5% | 49.3% | 56.2% | 41.9% | – | – | –
26 | COc1cccc(N/C=C/C(=O)c2ccc(Cl)cc2)c1 | 58% | 50% | 32% | 38.3% | 28.1% | 40.5% | – | – | –
27 | COc1ccc2[nH]c3c(C)c4cc[n+](C)cc4c(C)c3c2c1 | – | – | – | – | – | – | -33.2% (inactive) | -35.8% (active) | 12.2% (inactive)
28 | O=C(CSc1nc2ccccc2c(=O)[nH]1)Nc1nc(-c2ccc(Br)cc2)cs1 | – | – | – | – | – | – | 105% (active) | 16.9% (active) | -37.2% (inactive)
29 | COc1cc(/C=C2/C(=O)NN(c3cccc(Cl)c3)C2=O)cc(Br)c1O | – | – | – | – | – | – | 27.3% (inactive) | -17.1% (inactive) | 36.3% (active)
30 | CCOC(=O)c1sc(NC(=O)Nc2ccc(F)cc2)nc1C | 56.6% | 44.6% | 29% | 12.6% | -5.48% | -3.68% | – | – | –
31 | O=C(Nc1ccc2[nH]ccc2c1)c1cccs1 | 64% | 52.9% | 48.2% | 52.7% | 46.5% | 43.5% | – | – | –
32 | COc1ccccc1C=NNC(=O)NN=Cc1ccccc1OC | 61% | 46.5% | 42.5% | 48.3% | 54.1% | 35.8% | – | – | –
33 | COc1cccc(NC(=O)Nc2nccc(C)n2)c1 | 64.5% | 53% | 46.7% | 47.6% | 25.8% | 11.9% | – | – | –
